Most compounds without a hit are left out; they make up all but 2.4% or so of the library.
D2 ag-1: activates the human D2 dopamine receptor; P14416; HEK293 T-REx D2 cells, calcium flux agonist mode; activation, % at 2 µM; 0.53% of 340,000 active; AID 485358;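 active means activation over 3 SD above normal in the single-dose calcium agonist read, cut at about 30% in these data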; further: 0% is about no effect
Target sequence (P14416 whole entry, looked up): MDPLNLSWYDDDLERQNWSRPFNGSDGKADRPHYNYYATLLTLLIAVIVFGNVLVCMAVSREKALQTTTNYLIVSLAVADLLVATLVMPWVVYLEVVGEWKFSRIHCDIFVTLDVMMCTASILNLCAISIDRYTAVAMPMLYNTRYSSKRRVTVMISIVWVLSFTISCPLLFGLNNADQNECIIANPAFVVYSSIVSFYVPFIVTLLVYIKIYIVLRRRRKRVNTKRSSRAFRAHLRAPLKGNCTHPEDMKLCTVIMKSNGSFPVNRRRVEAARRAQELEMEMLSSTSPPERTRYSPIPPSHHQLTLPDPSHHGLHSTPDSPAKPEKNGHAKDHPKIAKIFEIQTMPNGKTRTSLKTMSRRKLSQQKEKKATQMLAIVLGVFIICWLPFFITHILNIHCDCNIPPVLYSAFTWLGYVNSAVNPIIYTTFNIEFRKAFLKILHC
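HEK293 Trex D2 cells, tetracycline-induced, o/n 30 C 5% CO2; no-wash Ca dye, RT 30–90 min; 10-cycle baseline, 23 nl cpd added, kinetic Ca read 180 s; agonist hits = positive Ca response.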
D2 PAM-1: human D2 receptor positive allosteric modulation | 0.23% of 360,000 active | P14416 | DiscoveRx D2 beta-arrestin cells, luminescence, 90 min; 100% = 57 uM dopamine signal | potentiation, % (no concentration beside the values) | AID 624464; in the data active means potentiation above about 50%; inconclusive means mostly about 30% to 49%
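PathHunter beta-arrestin assay in DiscoveRx D2 cells. Compounds were added with an EC20 of dopamine (50 nM final) for 90 min at 37 deg C. Luminescence was read 1 h after detection reagent, with 57 uM dopamine as the EC100 control.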
D2 ag-2: activates the human D2 dopamine receptor; activation, % (no concentration beside the values); 0.084% of 360,000 active; DiscoveRx PathHunter D2 beta-arrestin, luminescence, 90 min; 100% = 57 uM dopamine signal; AID 624465; in the data active means activation above about 40%; inconclusive means between about 15% and that limit
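Agonist mode: compounds alone added to overnight-plated D2 PathHunter cells for 90 min at 37 C, with 57 uM final dopamine (EC100) defining full response. Beta-arrestin recruitment detected by chemiluminescent reagent, read after 1 h at ambient temperature.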
D2 PAM-2: positively modulates the human D2 dopamine receptor allosterically; P14416; HEK293 T-REx D2, calcium flux, EC20 dopamine potentiation; potentiation, % at 10 µM; 0.34% of 340,000 active;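 active means potentiation over 3 SD above the plate norm, cut at about 30% in these data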; further: 0% is about no effect
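Primary screen. Calcium kinetics in induced HEK293 T-REx D2 cells: compound pre-addition 180 s, EC20 dopamine, 180 s more.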
D2 antagonist: D2 dopamine receptor (human) antagonism | P14416 | HEK293 TREx D2 cells, calcium flux, dopamine EC80 | inhibition, % at 10 µM | 2% of 340,000 active; in the data active means inhibition above about 30%; inactive means below that, where a call was filed; further: 0% is about no effect
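Tetracycline-induced HEK293 TREx cells expressing D2 receptor forced-coupled to calcium signalling, loaded with no-wash calcium dye. Compounds added and calcium flux read 180 s, then dopamine added at EC80 and read a further 180 s.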
The depositor's hits bear a star; ? = inconclusive; / = not tested or not shown.

SMILES	D2 ag-1	D2 PAM-1	D2 ag-2	D2 PAM-2	D2 antagonist
CCc1ccc(CNC(=O)CN2C(=O)CSc3c2c(C)nn3-c2ccccc2)cc1	1	/	/	-1	/
O=C(CSCc1ccccc1Cl)NN=C1CCCCCC1	0	14	1	4	38*
CC[n+]1c(/C=C/N(C)c2ccccc2)oc2ccc(Cl)cc21	-2	59*	?	12	-10
O=C(OCc1c(Cl)cccc1Cl)c1ccccn1	0	-16	-2	5	35*
COC(=O)c1cccc(-n2cnnn2)c1	0	-14	-4	-3	-7
COc1ccc(Cl)cc1NC(=O)CSc1nnc(C2CC2)n1N	0	-8	-2	31*	-10
Cc1cccc(NC(=O)C(NS(=O)(=O)c2ccc3c(c2)oc(=O)n3C)C(C)C)c1 (centres undefined)	-1	/	/	22	/
COc1ccc(CNC(=O)Cc2c(C)c3c(cc(C)c4c(C)coc43)oc2=O)cc1	1	/	/	6	/
Cc1nn(C)c2c1c(-c1ccccc1)cc(=O)n2CC(=O)NC(C)c1ccccc1 (centres undefined)	1	/	/	-9	/
CC1(C)CC(=O)C2=C(C1)N(c1ccc(F)cc1)C(=O)NC2(C(F)(F)F)C(F)(F)F	-1	8	-1	-19	8
CCOC(=O)CN1C(=O)C(Sc2n[nH]c(-c3cccc(C)c3)n2)CCc2ccccc21 (centres undefined)	-1	-22	0	-22	-13
CC(=O)Oc1ccc(N(c2ccccc2)S(=O)(=O)c2ccc(C)cc2)cc1	2	-4	-3	39*	-16
COC(=O)c1ccccc1NC(=O)CN1CCN(C23CC4CC(CC(C4)C2)C3)CC1	1	-19	-3	-24	72*
COc1ccc(NS(=O)(=O)c2coc(C(N)=O)c2)cc1Cl	1	0	4	-2	31*
Cc1ccc(S(=O)(=O)N(C)C)cc1NC(=S)NC(C)CCC(C)C (centres undefined)	0	-37	-3	-25	77*
O=c1c(/C=C(\O)c2ccc(F)cc2)nc2ccccc2n1-c1ccccc1	44*	-16	-7	-10	4
CCOc1ccccc1N(C)C(=O)Cn1cnc2sc(C)c(S(=O)(=O)N3CCC(C)CC3)c2c1=O	1	/	/	/	/
COC(=O)COc1ccc2oc(=O)cc(-c3cc4cccc(OC)c4o3)c2c1	0	4	0	1	46*
S=C(Nc1cccc(Cl)c1)N1CCN(c2ccccn2)CC1	2	-1	-5	-11	-15
O=C(CN1CCSC1=O)N1CCN(S(=O)(=O)c2ccccc2)CC1	0	-4	-2	-2	37*
Nc1nonc1-c1nc2ccccc2n1CC(=O)N1CCCCC1	-1	-10	-4	-7	-9
CCNC(=O)C1(C)CCCN(C(=O)c2nc(C)oc2C)C1 (centres undefined)	/	1	-4	/	/
Cc1cc(OCC(O)CN2CCc3ccccc3C2)ccc1Cl (centres undefined)	0	-23	10	-23	79*
CC1(C)CC(=O)C(N=Nc2ccc3ncsc3c2)=C(O)C1	0	1	-5	-7	7
Cc1ccc2cc(CN(CC3CCCO3)C(=S)NCc3ccco3)c(=O)[nH]c2c1C (centres undefined)	-1	-5	-11	5	33*
SMILES	D2 ag-1	D2 PAM-1	D2 ag-2	D2 PAM-2	D2 antagonist
COc1ccc(Cl)cc1Nc1ncnc2c1nc1n2CCCC1	/	/	/	-7	/
CC(C)CNc1oc(-c2ccco2)nc1C#N	-1	-26	-3	36*	6
CCOC(=O)C1CCCN(Cc2ccc(OCc3ccccc3)cc2)C1 (centres undefined)	10	-83	-1	-38	86*
CC(=O)OCC(C)n1[nH]c2ccccc2c1=O (centres undefined)	/	-12	11	/	/
COc1cccc(NC(=O)[C@H](Cc2ccccc2)NC(=O)[C@@H]2Cc3ccccc3CN2)c1	0	-11	-1	6	35*
Cn1c(SCC(=O)Nc2ccc(N3CCOCC3)c(Cl)c2)nnc1-c1ccccc1	/	-4	1	/	/
O=C(Cc1ccccc1)N1CCN(c2ncccn2)CC1	0	-1	4	1	0
Cn1c(CN2CCCCC2)c(C#N)c2ccccc21	-1	-22	-4	-23	46*
CCC1=C(OC(=O)N(CC)CC)N2C(=O)OC(=NCC(=O)OC)[C@]2(Cc2ccccc2)[C@H]2C1=CC[C@H]1C(=O)N(C)C(=O)[C@H]12	0	-5	-3	8	-10
CCOC(=O)c1c(CN2CCCCC2)n(C)c2cc(Br)c(O)c(CN(C)C)c12	0	-6	-5	-33	60*
CCN1CCN(C(=O)c2c(C)nn(-c3ccc(F)cc3)c2-n2cccc2)CC1	0	/	/	-18	/
CCOc1cc(C)nc(N2CCN(C3CCCCC3)CC2)n1	1	-18	-1	7	40*
O=C(Nc1cc(Cl)cc(Cl)c1)c1ccc(F)c(S(=O)(=O)NC2CCCCC2)c1	1	/	/	5	/
CC(Nc1oc(-c2ccco2)nc1C#N)c1ccccc1 (centres undefined)	-2	-22	-1	-1	-7
Nc1c2c(nc3c1CCC3)CCCC2	1	/	/	-7	31*
OCCC1CN(Cc2cccc(-n3cccn3)c2)CCN1Cc1ccccc1 (centres undefined)	0	-25	-2	-22	58*
COc1cccc(NC(=O)CN(C)C(=O)c2cccc(NS(=O)(=O)c3ccccc3)c2)c1	0	-2	0	-10	32*
Cc1cc(OCC(=O)Nc2ccc(C(=O)OC3CCCCC3)cc2)ccc1Cl	0	/	/	0	/
COc1ccc(S(=O)(=O)N2CCCCC2)cc1NC(=O)Cc1ccsc1	-1	-9	7	-3	30*
Cc1cccc(C)c1NC(=O)C(c1ccccc1)N(C)CCc1ccccc1 (centres undefined)	/	-10	-4	/	/
Cc1nn(-c2ccccc2)c(C)c1/C=C/C(=O)OCC(=O)Nc1ncc(Cl)cc1Cl	-1	8	-1	0	-2
COC(=O)COc1cccc2c(=O)n(CC(=O)N3CCCc4ccccc43)ccc12	0	-5	-5	7	31*
Cn1c2ccccc2c(=O)c2c(=O)n(-c3ccccc3)c(C3CCCCC3)nc21	-1	-1	-1	-2	2
Cc1ccn(CCNC(=O)C2CCC(=O)N(CCc3ccc(Cl)cc3)C2)n1 (centres undefined)	0	16	-1	35*	2

From PubChem
